Compound activity deposited in PubChem BioAssay by several laboratories.
PREPL inhibitor: inhibits the human prolyl oligopeptidase-like enzyme; Q4J6C6; recombinant PREPL, fluorescence polarization activity-based probe; inhibition, % at 5.96 µM; 0.68% of 320,000 active; AID 2751; in the data active = inhibition above about 43%;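 note: 0% = enzyme with DMSO and 100% = wells lacking enzyme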
Target sequence (Q4J6C6 whole entry, looked up): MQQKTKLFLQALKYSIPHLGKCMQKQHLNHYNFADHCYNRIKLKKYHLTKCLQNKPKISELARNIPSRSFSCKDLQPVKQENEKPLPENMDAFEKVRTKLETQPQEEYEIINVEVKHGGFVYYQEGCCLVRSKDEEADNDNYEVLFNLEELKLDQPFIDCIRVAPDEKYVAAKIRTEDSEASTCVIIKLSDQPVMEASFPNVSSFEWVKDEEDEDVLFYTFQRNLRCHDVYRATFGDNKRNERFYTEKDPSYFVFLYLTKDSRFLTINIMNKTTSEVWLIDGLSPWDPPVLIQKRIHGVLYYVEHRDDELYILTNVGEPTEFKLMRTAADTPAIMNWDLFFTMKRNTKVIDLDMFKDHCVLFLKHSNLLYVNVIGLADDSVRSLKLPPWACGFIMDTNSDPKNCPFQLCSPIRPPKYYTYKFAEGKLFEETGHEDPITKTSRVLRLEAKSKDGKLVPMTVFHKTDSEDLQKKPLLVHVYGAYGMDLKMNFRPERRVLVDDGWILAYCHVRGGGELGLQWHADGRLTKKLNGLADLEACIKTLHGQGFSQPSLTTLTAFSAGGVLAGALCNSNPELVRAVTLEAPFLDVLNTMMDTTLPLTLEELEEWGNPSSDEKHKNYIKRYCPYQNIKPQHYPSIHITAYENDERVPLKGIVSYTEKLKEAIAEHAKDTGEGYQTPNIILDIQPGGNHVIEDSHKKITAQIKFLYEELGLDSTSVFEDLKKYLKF
PP5 inh: inhibitors of human protein phosphatase 5 (PP5) | P53041 | purified PP5c, OMFP substrate fluorescence | inhibition, % at 6.7 µM | 0.18% of 320,000 active;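 active = inhibition above the campaign's mean inhibition across all tested compounds plus 3 SD, cut at about 9.5% in these data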;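 note: 0% = DMSO only and 100% = 100 µM cantharidin control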
NadD inh: blocks S. aureus nicotinate mononucleotide adenylyltransferase; purified NadD enzyme, colorimetric absorbance read-out; inhibition, % at 20 µM; 0.78% of 360,000 active; in the data active = inhibition above about 26%
Rpn11 block: Rpn11 (human) deubiquitinase inhibition | O00487 | human 26S proteasome, Ub4-pepOG fluorescence polarization; 20S core pre-blocked with epoxomicin | inhibition, % at 20 µM | 0.59% of 360,000 active | AID 588493;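 active = inhibition at 20 µM, scaled to each plate's controls, above about 33%, limit read from the data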
PP1 counter: blocks human PP1-alpha phosphatase, a PP5 counter-screen; P62136; 0.9% of 320,000 active; inhibition, % at 6.7 µM; purified PP1alpha, OMFP fluorescence; AID 2235;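 active = inhibition above the mean inhibition of all tested compounds plus 3 SD, computed separately for each screening campaign, cut at about 15% in these data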
NadD conf: NadD (S. aureus) inhibition, single concentration confirmation; shares compounds with NadD inh; purified S. aureus NadD, colorimetric enzyme assay; inhibition, % at 20 µM; 13% of 2,000 active; in the data active = inhibition mostly above about 42%, no sharp cut-off; inactive = mostly below about 42%
The depositor's hits bear a star; x = no result shown. In the library only some 2.4% were active in any assay of this set; here they are far more common.

SMILES	PREPL inhibitor	PP5 inh	NadD inh	Rpn11 block	PP1 counter	NadD conf
O=C(Nc1ccc(-c2csc(Nc3ccccc3)n2)cc1)c1cc([N+](=O)[O-])cc(C(F)(F)F)c1	3	-1	32*	-9	0	12
Cc1cccc(OCC(=O)Nc2ccc(N3CCCC3)cc2)c1C	-5	-2	43*	5	11	-2
CN1C(=O)C2(OCC(COc3ccc(Cl)cc3)O2)c2ccccc21 (stereo not drawn)	-79	4	-11	-1	4	x
Cn1nc(C(C)(C)C)cc1C(=O)N1CCCC(c2cc(C(=O)NCc3ccccc3)no2)C1 (stereo not drawn)	x	x	-4	-2	x	x
CCOc1ccc(NC(=O)CN(C)C(=O)c2ccc(C)o2)cc1OCC	7	-1	-3	3	-3	x
CCc1c(O)nc(SCC(=O)Nc2ccc(Br)cc2)n(-c2ccc(C)cc2)c1=O	10	3	1	20	1	x
CCCOc1cc(N)ccc1C(=O)OCCN(CC)CC	3	-2	1	0	1	x
O=C1NC[C@H](Cc2ccccc2)N(C[C@@H]2CCCN2C[C@H](Cc2ccc(O)cc2)N2C[C@H](Cc3ccccc3)N(CC3CCCCCC3)C(=O)C2=O)C1=O	x	x	39*	x	x	48*
Cc1cccc2sc(NNC(=O)c3cc(-c4cccs4)nc4ccccc34)nc12	7	-3	49*	16	7	48*
Cc1cc(OCC(=O)Nc2cc(-c3nn4c(C)nnc4s3)ccc2C)ccc1Cl	13	3	-1	27	-4	x
CCOc1ccccc1N(CC)C(=O)c1cc2c(s1)-c1ccccc1S(=O)(=O)C2	x	x	-2	10	x	x
O=C(Nc1nc(-c2cccc3ccccc23)cs1)c1cnccn1	-17	-1	2	7	5	x
CCOC(=O)C1(Cc2ccccc2C)CCCN(C(=O)c2ccoc2)C1 (stereo not drawn)	10	-5	-2	-10	-4	x
Oc1ccc(C[C@H]2CN([C@@H](Cc3ccccc3)CN3CCCC3CN3C(=S)NC[C@@H]3Cc3ccccc3)C(=S)N2CCc2ccccc2)cc1 (stereo partly drawn)	x	x	37*	x	x	10
COc1cccc(=O)c2c(C)n(-c3cc(C)cc(C)c3)c(C)c12	16	3	35*	2	5	43
COc1cccc(OC)c1C(=O)Nc1sc2c(c1C(N)=O)CCN(Cc1ccccc1)C2	-9	3	1	8	4	x
CC(C)C[C@@H](CN1CCC[C@H]1CN1C(=O)C(=O)NC[C@@H]1Cc1ccc(O)cc1)N1C[C@H](Cc2ccc(O)cc2)N(CC2CCCCC2)C(=O)C1=O	x	x	32*	x	x	30
COC(=O)c1ccc(-n2c(C)cc(-c3csc(NC(=O)c4ccc(S(=O)(=O)N(C)C)cc4)n3)c2C)cc1	-5	1	11	17	9	x
COc1cc(/C=N/NC(=O)c2ccc(C)nc2)cc([N+](=O)[O-])c1O	17	2	-2	0	1	x
CC(C)(C)[C@H]1COC(=O)[C@@H](Cc2ccc(F)cc2)CC/C=C/C[C@@H](CC(=O)N[C@@H](CO)Cc2ccccc2)C(=O)N1	32	x	-2	2	x	x
Cc1cccc(C)c1-n1nnnc1C(c1ccnc2ccccc12)N(C)Cc1ccc(Cl)c(Cl)c1 (stereo not drawn)	x	x	29*	x	x	9
COC(CNC(=O)C(=O)NCC1CCCN1S(=O)(=O)c1cccs1)OC (stereo not drawn)	10	0	-4	-7	-2	x
Cc1ccc(C(=O)Nc2ccc(N3CCCC3)cc2)c(C)c1	20	-1	32*	20	4	4
O=C(c1cc2sccc2n1Cc1ccccc1)N1CCN(c2nc3ccccc3s2)CC1	18	2	34*	2	15*	21
Cc1cc(Br)cn2c(Cc3ccccc3)c(-c3ccc(F)cc3)nc12	x	x	2	5	x	x
SMILES	PREPL inhibitor	PP5 inh	NadD inh	Rpn11 block	PP1 counter	NadD conf
Cc1ccc(C)c2nc3sc(C(=O)N4CCCc5ccccc54)c(N)c3cc12	16	-1	32*	-29	-1	7
Cc1ccc(-c2cc(C(F)F)n3ncc(C(=O)Nc4ccc(S(=O)(=O)Nc5ccccc5C)cc4)c3n2)cc1	12	-3	36*	-3	-4	1
Cn1nc(C(C)(C)C)cc1C(=O)N1CCCCC1c1cc(C(=O)NCc2cccnc2)no1 (stereo not drawn)	x	x	1	-9	x	x
Cc1cc2nc(-c3ccc(SCC(=O)N4CCc5ccccc54)nc3)[nH]c2cc1C	12	0	33*	20	-1	4
Cc1ccc(Cn2c(C(CO)Nc3nc(-c4ccc(Cl)c([N+](=O)[O-])c4)cs3)nc3ccccc32)cc1 (stereo not drawn)	3	6	51*	-2	12	41
O=C(c1cccc(S(=O)(=O)N2CCN(c3ccc(F)cc3)CC2)c1)N1CCN(c2ccccc2O)CC1	x	x	38*	-4	x	9
Cc1ccc(C)c2nc(N3CCCC3)c(C#N)cc12	0	4	32*	8	-2	11
O=C(c1ccc([N+](=O)[O-])cc1)N1CCN(C2=NS(=O)(=O)c3ccccc32)CC1	0	-1	-3	-17	-4	x
CN(CC(=O)Nc1ccc(Cl)cc1F)C1=NS(=O)(=O)c2ccccc21	15	x	3	1	x	x
O=c1[nH]c2cc3c(cc2cc1CN(Cc1ccccc1)Cc1nnnn1Cc1ccco1)OCCO3	x	x	33*	x	x	15
O=C(CNc1ccc2c(c1)OCO2)N/N=C\c1cn(Cc2ccccc2)c2ccccc12	31	4	37*	-22	17*	19
O=[N+]([O-])c1ccc(Nc2cccc3c2[nH]c2c(-c4ccccc4)nccc23)c([N+](=O)[O-])c1	x	x	44*	-3	x	16
COc1cccc(CSc2nccn2C)c1	-8	3	-8	5	-1	x
CCC(Sc1nc2ccsc2c(=O)n1Cc1ccc(C(=O)O)cc1)C(=O)Nc1ccc(C)c(Cl)c1 (stereo not drawn)	-13	3	48*	-4	17*	47*
CC(=O)c1cccc(-c2cnc3c(NC=O)cc(-c4ccc(F)cc4)cn23)c1	x	x	12	34	x	x
O=C(NC1CC1)C1Nc2ccc(OC(F)(F)F)cc2C2C=CCC12 (stereo not drawn)	11	1	-8	-6	-1	x
COc1cc(NC(=O)c2cc(OC)c(OC)c(OC)c2)c2ncccc2c1	x	x	-9	4	x	x
CCOC(=O)Cn1c2ccccc2n2nc(CCC(=O)O)c(=O)nc12	-2	1	5	-1	0	x
O=C(Nc1cccc(-c2csc(Nc3cccc(C(F)(F)F)c3)n2)c1)c1cc([N+](=O)[O-])cc(C(F)(F)F)c1	-2	1	37*	-6	-2	1
Cc1ccc(CCN2CC(C(=O)NC3CCC(C)CC3)CC2=O)cc1 (stereo not drawn)	x	x	3	-6	x	x
Cc1ccc(-c2c(C(=O)NNC(=S)NCC3CCCO3)csc2C)cc1 (stereo not drawn)	13	1	6	-1	-4	x
COc1cc(C#Cc2c(-c3cncn3C)n(C)c3ccc(-c4ccc5[nH]ccc5c4)cc23)cc(OC)c1	14	1	35*	9	-2	36
CCOc1cc(C=NNC(=O)N(c2ccccc2)c2ccccc2)ccc1O	x	x	1	-3	x	x
C/C(CCc1ccc2c(c1)OCO2)=N\N=C1\NC(=O)CC(C(=O)Nc2ccc(C(=O)O)cc2)S1 (stereo not drawn)	x	x	-6	4	x	x
CCOC(=O)C1=CC[C@@H](c2ccccc2)N(S(=O)(=O)c2ccc(C)cc2)[C@H]1C#N	x	x	-6	-1	x	x
